Targets with a hit are over-represented here; the source holds about 7,900 in all. About 0.6% of all pairs of compound and target were hits.

Sequence of UniProt Q14320 (Q14320 whole entry, looked up): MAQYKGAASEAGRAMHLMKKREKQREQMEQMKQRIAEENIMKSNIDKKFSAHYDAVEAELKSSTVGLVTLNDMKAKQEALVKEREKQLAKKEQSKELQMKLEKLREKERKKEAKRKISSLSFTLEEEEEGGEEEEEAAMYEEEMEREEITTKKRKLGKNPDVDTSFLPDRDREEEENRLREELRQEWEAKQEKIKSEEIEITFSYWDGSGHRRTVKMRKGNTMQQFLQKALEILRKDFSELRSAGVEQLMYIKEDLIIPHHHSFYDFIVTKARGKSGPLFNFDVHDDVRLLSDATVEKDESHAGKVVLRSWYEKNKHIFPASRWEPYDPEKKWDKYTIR
Sequence of UniProt Q7Z2Z2 (Q7Z2Z2 whole entry, looked up): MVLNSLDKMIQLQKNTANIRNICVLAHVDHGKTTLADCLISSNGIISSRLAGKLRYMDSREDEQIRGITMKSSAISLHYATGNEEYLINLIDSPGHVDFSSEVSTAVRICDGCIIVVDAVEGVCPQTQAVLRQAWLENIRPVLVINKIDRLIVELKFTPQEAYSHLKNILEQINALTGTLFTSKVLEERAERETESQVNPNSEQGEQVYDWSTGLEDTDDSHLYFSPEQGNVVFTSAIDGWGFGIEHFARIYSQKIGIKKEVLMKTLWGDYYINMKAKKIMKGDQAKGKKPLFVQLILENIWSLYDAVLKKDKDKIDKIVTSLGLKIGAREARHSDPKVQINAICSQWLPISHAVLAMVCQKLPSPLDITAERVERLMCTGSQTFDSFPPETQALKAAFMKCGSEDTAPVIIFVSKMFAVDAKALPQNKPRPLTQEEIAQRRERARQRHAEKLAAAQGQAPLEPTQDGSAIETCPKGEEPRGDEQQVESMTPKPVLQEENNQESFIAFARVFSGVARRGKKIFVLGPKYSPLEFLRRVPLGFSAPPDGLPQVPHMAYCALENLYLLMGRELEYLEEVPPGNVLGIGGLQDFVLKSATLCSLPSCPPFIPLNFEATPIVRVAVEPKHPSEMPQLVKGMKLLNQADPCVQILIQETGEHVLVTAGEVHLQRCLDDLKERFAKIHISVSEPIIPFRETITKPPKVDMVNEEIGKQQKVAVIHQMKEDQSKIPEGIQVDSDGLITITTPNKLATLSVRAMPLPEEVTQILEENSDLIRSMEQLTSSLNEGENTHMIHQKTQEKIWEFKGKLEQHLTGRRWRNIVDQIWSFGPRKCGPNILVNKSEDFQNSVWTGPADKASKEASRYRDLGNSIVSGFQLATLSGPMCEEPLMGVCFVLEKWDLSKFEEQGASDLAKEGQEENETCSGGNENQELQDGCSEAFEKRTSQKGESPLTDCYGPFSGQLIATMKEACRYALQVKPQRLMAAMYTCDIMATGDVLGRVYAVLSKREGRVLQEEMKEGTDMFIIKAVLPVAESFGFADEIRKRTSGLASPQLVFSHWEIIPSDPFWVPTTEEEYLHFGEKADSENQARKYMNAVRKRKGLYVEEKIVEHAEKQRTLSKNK
Sequence of UniProt Q5QP82 (Q5QP82 whole entry, looked up): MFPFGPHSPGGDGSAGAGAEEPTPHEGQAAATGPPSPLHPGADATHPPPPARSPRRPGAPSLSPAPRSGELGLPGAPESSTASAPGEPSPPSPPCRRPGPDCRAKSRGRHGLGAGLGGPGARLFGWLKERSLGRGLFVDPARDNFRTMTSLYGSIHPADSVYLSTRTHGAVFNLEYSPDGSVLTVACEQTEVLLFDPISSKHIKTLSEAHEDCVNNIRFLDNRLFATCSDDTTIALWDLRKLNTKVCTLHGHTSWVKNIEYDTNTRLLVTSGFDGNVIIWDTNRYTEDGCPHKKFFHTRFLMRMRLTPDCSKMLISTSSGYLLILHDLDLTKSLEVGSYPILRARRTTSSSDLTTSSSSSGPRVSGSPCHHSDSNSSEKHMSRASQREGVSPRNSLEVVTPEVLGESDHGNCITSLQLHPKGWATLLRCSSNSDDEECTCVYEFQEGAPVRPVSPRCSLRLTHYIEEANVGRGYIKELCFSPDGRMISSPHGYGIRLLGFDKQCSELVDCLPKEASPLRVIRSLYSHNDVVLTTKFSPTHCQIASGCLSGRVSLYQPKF
Sequence of UniProt P07711 (P07711 whole entry, looked up): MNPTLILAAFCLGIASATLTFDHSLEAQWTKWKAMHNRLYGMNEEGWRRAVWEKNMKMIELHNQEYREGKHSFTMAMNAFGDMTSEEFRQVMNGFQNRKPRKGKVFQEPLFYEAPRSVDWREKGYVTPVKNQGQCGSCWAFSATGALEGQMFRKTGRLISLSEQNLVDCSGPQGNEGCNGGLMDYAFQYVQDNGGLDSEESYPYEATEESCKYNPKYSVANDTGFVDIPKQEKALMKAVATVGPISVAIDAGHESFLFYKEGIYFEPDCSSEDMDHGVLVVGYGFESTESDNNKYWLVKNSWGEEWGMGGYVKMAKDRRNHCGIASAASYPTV
Sequence of UniProt Q6P2E9 (Q6P2E9 whole entry, looked up): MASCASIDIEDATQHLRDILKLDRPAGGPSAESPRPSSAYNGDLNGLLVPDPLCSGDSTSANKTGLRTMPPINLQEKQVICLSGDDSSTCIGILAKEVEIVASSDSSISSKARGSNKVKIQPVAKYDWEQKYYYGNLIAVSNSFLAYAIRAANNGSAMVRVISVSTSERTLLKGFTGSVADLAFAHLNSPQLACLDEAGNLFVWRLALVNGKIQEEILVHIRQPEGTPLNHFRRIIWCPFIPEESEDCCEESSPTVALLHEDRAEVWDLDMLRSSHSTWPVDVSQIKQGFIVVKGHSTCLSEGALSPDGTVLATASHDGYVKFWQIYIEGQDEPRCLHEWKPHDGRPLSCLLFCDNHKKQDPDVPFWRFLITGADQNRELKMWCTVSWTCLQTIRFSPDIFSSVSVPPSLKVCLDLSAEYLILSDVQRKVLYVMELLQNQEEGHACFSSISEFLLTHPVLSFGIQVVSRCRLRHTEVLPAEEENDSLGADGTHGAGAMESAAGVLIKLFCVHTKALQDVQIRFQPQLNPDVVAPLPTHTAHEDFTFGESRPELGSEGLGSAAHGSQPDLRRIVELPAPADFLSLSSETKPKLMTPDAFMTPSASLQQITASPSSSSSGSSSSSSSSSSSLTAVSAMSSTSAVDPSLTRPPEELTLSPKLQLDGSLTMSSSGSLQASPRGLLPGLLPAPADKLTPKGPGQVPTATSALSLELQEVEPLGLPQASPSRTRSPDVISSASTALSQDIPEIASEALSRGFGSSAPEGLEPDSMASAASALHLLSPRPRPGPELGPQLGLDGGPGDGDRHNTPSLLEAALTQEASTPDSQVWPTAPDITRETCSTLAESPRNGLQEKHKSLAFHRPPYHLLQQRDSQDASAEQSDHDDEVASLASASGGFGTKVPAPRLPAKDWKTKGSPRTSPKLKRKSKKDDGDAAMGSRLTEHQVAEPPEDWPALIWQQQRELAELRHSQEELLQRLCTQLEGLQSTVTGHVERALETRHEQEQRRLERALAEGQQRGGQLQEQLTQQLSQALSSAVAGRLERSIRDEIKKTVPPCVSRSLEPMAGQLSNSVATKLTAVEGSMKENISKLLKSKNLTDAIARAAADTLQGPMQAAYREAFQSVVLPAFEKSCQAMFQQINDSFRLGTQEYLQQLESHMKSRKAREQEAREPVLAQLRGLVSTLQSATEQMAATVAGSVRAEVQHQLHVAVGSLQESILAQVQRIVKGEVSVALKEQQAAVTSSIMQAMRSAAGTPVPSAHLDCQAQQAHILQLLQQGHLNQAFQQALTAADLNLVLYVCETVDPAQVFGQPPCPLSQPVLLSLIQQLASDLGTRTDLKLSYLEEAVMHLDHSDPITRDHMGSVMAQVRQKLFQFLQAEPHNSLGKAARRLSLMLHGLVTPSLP
Sequence of UniProt P17844 (P17844 whole entry, looked up): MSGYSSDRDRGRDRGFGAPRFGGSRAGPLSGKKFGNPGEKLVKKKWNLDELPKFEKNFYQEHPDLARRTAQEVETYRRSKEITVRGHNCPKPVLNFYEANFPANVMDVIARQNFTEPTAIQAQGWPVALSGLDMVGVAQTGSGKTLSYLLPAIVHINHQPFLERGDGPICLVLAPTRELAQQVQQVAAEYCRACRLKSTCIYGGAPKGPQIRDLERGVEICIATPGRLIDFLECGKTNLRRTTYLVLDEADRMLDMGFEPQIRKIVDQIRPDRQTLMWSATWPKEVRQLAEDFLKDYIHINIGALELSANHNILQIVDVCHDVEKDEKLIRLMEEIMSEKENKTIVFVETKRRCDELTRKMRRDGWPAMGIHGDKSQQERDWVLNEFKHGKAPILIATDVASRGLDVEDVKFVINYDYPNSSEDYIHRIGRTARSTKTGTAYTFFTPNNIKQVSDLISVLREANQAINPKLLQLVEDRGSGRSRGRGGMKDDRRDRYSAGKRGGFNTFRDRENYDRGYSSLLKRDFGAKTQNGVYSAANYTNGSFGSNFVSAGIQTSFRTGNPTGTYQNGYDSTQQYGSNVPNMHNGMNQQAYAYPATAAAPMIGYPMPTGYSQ
Sequence of UniProt Q16643 (Q16643 whole entry, looked up): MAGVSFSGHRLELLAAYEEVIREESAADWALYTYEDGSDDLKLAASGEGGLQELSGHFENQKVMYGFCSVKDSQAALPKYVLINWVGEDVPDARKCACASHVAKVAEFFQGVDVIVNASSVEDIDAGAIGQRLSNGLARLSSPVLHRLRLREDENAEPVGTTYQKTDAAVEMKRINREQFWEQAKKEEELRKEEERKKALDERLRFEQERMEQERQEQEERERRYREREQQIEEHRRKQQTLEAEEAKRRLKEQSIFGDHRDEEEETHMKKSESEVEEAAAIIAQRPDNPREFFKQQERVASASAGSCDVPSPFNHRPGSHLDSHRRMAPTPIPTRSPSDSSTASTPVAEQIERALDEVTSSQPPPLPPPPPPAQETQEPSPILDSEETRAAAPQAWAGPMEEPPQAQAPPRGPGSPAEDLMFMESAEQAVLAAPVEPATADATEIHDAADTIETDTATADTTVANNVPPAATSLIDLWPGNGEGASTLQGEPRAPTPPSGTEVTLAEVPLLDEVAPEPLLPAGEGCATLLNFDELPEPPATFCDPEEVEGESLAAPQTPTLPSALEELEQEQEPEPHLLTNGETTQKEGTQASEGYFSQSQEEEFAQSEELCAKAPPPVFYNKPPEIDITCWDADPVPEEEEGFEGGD

Compound in the assay: C[C@@H]1COCCN1C2=NC(=NC(=C2)C3(CC3)S(=O)(=O)C)C4=C5C=CNC5=CC=C4
The experiment in a line: log2 fold change, soluble protein after heating vs DMSO (PISA); higher = thermal stabilisation; K562 cells, 10 uM, 30 min; active = over 0.2 and 3.5 SD of the protein, either way, in both replicates (recomputed). In a few lines: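 K562 cells at 2×10^6 cells/mL were exposed to 10 μM compound for 30 min, then aliquots were heated for 3 min across 48°C-58°C, pooled, and extracted in PBS containing 0.5% NP-40 at 4°C. The supernatant after 21,000xg for 90 min was taken as soluble protein and measured by TMTpro 16plex LC-MS/MS with channel sums equalised. Thermal stability is reported relative to control samples, with values from duplicates. Fold changes are given on a log2 scale.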
As to DDX39A (UniProt O00148), the log2 fold change was 0.079 (inactive). For the target DCAF10 (UniProt Q5QP82), the log2 fold change was 0.037 (inactive).

On to EDC4 (UniProt Q6P2E9), for which the log2 fold change is 0.003 (inactive).

On to EHD2 (UniProt Q9NZN4), for which the log2 fold change is 0.077 (inactive). For the target DNAH10 (UniProt Q8IVF4), the log2 fold change is -0.003 (inactive). As for ETNK1 (UniProt Q9HBU6), the log2 fold change was 0.088 (inactive).

Regarding DDX4 (UniProt Q9NQI0), the log2 fold change was 0.013 (inactive). The same measure for E2F4 (UniProt Q16254): 0.024 (inactive); for EFL1 (UniProt Q7Z2Z2): 0.074 (inactive); for EXTL2 (UniProt Q9UBQ6): 0.014 (inactive). Regarding ECPAS (UniProt Q5VYK3), the log2 fold change is 0.01 (inactive). The same measure for EEF1AKNMT (UniProt Q8N6R0): 0.006 (inactive); for DNAJC1 (UniProt Q96KC8): 0.009 (inactive); for DHX40 (UniProt Q8IX18): -0.003 (inactive). On to ERLIN2 (UniProt O94905), for which the log2 fold change is -0.167 (inactive). The same measure for EED, A0A5F9ZI63: -0.047 (inactive); for FAM118A (UniProt Q9NWS6): 0.044 (inactive). With CTNNB1 (UniProt P35222), the log2 fold change was -0.087 (inactive).

Regarding EXOC8 (UniProt Q8IYI6), the log2 fold change is 0.109 (inactive). The value for DDX5 (UniProt P17844) was 0.135 (inactive); that for CTSB (UniProt P07858) was 0.057 (inactive). The value for FAM160B1 (UniProt Q5W0V3) was 0.06 (inactive); that for DNAAF2 (UniProt Q9NVR5) was -0.067 (inactive). The value for DYNC1I2 isoform 5 (UniProt Q13409) was -0.035 (inactive). In the case of CTSL (UniProt P07711), the log2 fold change is -0.02 (inactive). In the case of CWC27 (UniProt Q6UX04), the log2 fold change was 0.145 (inactive). The same measure for EEF1B2 (UniProt P24534): -0.073 (inactive).

As for DCUN1D1 (UniProt Q96GG9), the log2 fold change is -0.047 (inactive).

Take CUEDC2 (UniProt Q9H467): the log2 fold change is 0.026 (inactive).

As to CUX1 isoform 3 (UniProt P39880), the log2 fold change is 0.086 (inactive).

With DPYSL2 (UniProt Q16555), the log2 fold change was -0.09 (inactive).

EXOC2 (UniProt Q96KP1): the log2 fold change is -0.112 (inactive). Turning to DIP2A (UniProt Q14689), the log2 fold change is 0.159 (inactive).

Regarding DHCR24 (UniProt Q15392), the log2 fold change was 0.076 (inactive). The value for DBN1 isoform 3 (UniProt Q16643) was -0.075 (inactive). DPP8 (UniProt Q6V1X1): the log2 fold change is 0.011 (inactive). Regarding DDB1 (UniProt Q16531), the log2 fold change is 0.026 (inactive). Regarding FAM50A (UniProt Q14320), the log2 fold change was 0.026 (inactive).

The values above are taken from the supplement of paper PMC10849652.
